# KB-3-1 tox: qHTS assay for MDR1-selective chemotherapeutics: Primary screen using the parental adenocarcinoma cell KB-3-1; Potency, µM (titrated, usually from 46.1 µM), most hits filed as cytotoxic; hit rate 1.4% among 400,000; KB-3-1 viability, CellTiter-Glo ATP luminescence, 72 h; also: nearly all actives have a fitted effect of over 60% in size
#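 KB-3-1 parental drug-naive adenocarcinoma cells in DMEM/10% FBS, incubated 72 h at 37 C with pin-transferred compounds across a concentration series. Viability by CellTiter-Glo luminescence; concentration-response curves fitted after normalization.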
# KB-V1 MDR tox: qHTS assay for MDR1-selective chemotherapeutics: Primary screen using the drug-selected MDR subline cells KB-V1; KB-V1 MDR cells viability, CellTiter-Glo, 72 h; Potency, µM (doses to about 46.1 µM), most hits filed as cytotoxic; hit rate 3.4% among 400,000; also: nearly all actives have a fitted effect of over 60% in size
#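 Potencies derive from concentration-effect curves fitted to normalized luminescence (CellTiter-Glo) of KB-V1 cells treated for 72 h at 37 degrees C in phenol-red-free DMEM containing 10% FBS.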
# SW480 rerep: A quantitative high throughput screen for small molecules that induce DNA re-replication in SW480 colon adenocarcinoma cells; SW480 DNA re-replication, Hoechst DNA content imaging, 48 h; Potency, µM (series often up to 46.1 µM), actives largely listed as activators; hit rate 1.8% among 340,000; AID 624297, 2012; also: nearly all actives have a fitted effect of over 55% in size
#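 Hoechst fluorescence of nuclei (405 nm excitation, 500-530 nm emission) measured by plate-scanning imager after 48 hr compound exposure at 37 C; re-replication scored as increased number of nuclei with elevated intensity.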
# RORg inh: qHTS for inhibitors of ROR gamma transcriptional activity; Nuclear receptor ROR-gamma (Mus musculus), P51450; Drosophila S2 Gal4-RORgamma UAS-luciferase reporter, 20 h; Potency, µM (top dose mostly 53.6 µM), actives largely listed as inhibitors; hit rate 5.4% among 310,000; also: nearly all actives have a fitted effect of over 60% in size
# Target sequence (P51450 whole entry, looked up, the tested form may be a part): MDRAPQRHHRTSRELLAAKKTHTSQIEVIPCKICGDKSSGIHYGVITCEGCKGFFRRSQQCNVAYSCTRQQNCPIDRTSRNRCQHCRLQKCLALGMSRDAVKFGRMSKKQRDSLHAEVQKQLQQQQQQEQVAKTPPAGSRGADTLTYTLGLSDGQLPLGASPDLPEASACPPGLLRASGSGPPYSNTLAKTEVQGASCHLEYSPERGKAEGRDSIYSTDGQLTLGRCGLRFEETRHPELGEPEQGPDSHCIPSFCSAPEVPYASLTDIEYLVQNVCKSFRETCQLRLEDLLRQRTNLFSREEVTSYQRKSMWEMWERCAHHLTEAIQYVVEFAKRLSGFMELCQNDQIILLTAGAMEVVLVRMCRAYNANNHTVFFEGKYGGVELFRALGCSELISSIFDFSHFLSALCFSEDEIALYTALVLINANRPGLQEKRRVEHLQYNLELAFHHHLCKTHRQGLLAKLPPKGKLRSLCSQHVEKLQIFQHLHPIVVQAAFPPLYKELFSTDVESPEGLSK
#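 Luciferase reporter read in Schneider cells carrying Gal4-RORγ (mouse) and UAS-Photinus luciferase; cells given compound 1 h before 700 uM copper sulfate induction, then incubated 20 h at ambient temperature.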
# MCF10A rereplic: A quantitative high throughput screen for small molecules that induce DNA re-replication in MCF 10a normal breast cells | MCF 10A DNA re-replication, Hoechst nuclear intensity, 48 h | Potency, µM (titrated, usually from 46.1 µM), most hits filed as activators | hit rate 2.9% among 350,000; also: nearly all actives have a fitted effect of over 50% in size
# Gal4-VP16 FLuc: VP16 counterscreen qHTS for inhibitors of ROR gamma transcriptional activity; Drosophila S2 Gal4-VP16 UAS-luciferase, luminescence, 20 h; Potency, µM (top dose mostly 53.6 µM), actives largely listed as inhibitors; hit rate 3.5% among 310,000;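 also: Gal4-VP16 expression switched on by copper sulfate through the metallothionein promoter; nearly all actives have a fitted effect of over 50% in size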
# Numbers stand for hits; – = inactive; ? = inconclusive; · = no result given; [ ] = another dose, or the depositor's remark. Most compounds without a hit are left out; they make up all but 10% or so of the library. Calls follow the shape of the dose curve; as a rule, active = well fitted curve in the direction sought with a large enough effect; inconclusive = small, poorly fitted or top-dose-only effect, or another doubt; inactive = no such curve, though single readings can be large; an effect the other way counts as inactive or inconclusive.
SMILES,KB-3-1 tox,KB-V1 MDR tox,SW480 rerep,RORg inh,MCF10A rereplic,Gal4-VP16 FLuc
O=S(=O)(NCCc1nnc2ccc(SCc3cccc(Cl)c3)nn12)c1ccccc1,–,–,·,·,·,·
Cc1ccc(CNCc2ccc3c(c2)n(C)c(=O)n3C)cc1,–,–,·,·,·,·
CCn1c(SCC(=O)c2ccc(C)cc2)nnc1-c1ccoc1C,–,–,–,?,–,15.8µM
CC(C)(C)c1ccc(/C=N/NC(=S)Nc2cccnc2)cc1,·,·,·,0.178µM,·,1.26µM
O=C(CCc1nc2ccccc2s1)N1CCN(c2ccccc2)CC1,–,–,–,–,–,–
COc1cc(NC(=O)CSc2nc(C)c(C)c(C)n2)c(C)cc1[N+](=O)[O-],–,15µM,–,?,–,–
COc1ccccc1Nc1nc(-c2ccccc2)nc2ccccc12,–,–,0.58µM,–,–,–
COc1ccc(NC(=O)N2CCN(c3cc(-c4noc(C)n4)ccc3C)CC2)c(OC)c1,–,–,·,·,·,·
CCS(=O)(=O)Nc1ccc(C2=NN(C(=O)c3ccco3)C(c3cccs3)C2)cc1 (centres undefined),?,?,–,?,?,–
CCC(CC)C(=O)Nc1cc(-c2cccc(C)c2)nn1-c1ccccc1,–,–,·,·,·,·
Cc1ccc(NC(=O)c2nc[nH]c2C(=O)N2CCN(c3ccccc3)CC2)cc1,–,–,–[9.22 µM],4.5µM,–,13µM
Cc1cc2c(cc1C)C(c1cc(Br)ccc1F)CC(=O)N2 (centres undefined),8.2µM,13µM,?,–,7.31µM,?
O=[N+]([O-])c1ccc(N/N=C/c2sc(N3CCOCC3)nc2-c2ccccc2)c(S(=O)(=O)Nc2ccc(Cl)cc2)c1,2.3µM,–,10µM,?,?,3.2µM
CCOC(=O)C1(C)CCN1C(=O)c1ccco1 (centres undefined),–,–,·,·,·,·
O=C(Cn1ncc2c3ccccc3n(Cc3ccccc3)c2c1=O)NCc1ccccc1,–,–,·,·,·,·
Cc1ccc(S(=O)(=O)N(CC2CO2)c2cccc([N+](=O)[O-])c2)cc1 (centres undefined),?,–,18µM,–,?,–
COc1cccc(OCCN2CCN(c3ncnc4c3cnn4-c3ccccc3)CC2)c1,–,5.17µM,–,–,18.4µM,–
COc1ccc(OC)c(NC(=O)C2CCN(S(=O)(=O)c3ccc4c(c3)CC(C)N4C(C)=O)CC2)c1 (centres undefined),–,–,–,–,?,–
Fc1ccc(-c2noc3ncnc(NC4CCCCC4)c23)cc1,–,–,·,·,·,·
Oc1c(CN2CCCCC2)cc(COCc2ccccc2)c2cccnc12,5.17µM,?,3.16µM,0.316µM,16.4µM,0.0089µM
CC(=O)c1cccc(NC(=S)NC(=O)c2cccc(Cl)c2)c1,–,–,–,2.8µM,–,10µM
C/C(=N\NC(=O)c1cccs1)c1ccc(C(=O)O)s1,–,–,–,–,–,–
Cc1ccc(C(=O)C[n+]2cc(-c3ccc(C)cc3)n3c2CCCCC3)cc1,0.92µM,–,–,?,?,5.01µM
COC1OC2COC(c3ccccc3)OC2C(O)C1O (centres undefined),·,·,·,?,·,–
Cc1ccc(C)c(NC(=S)N/N=C2/CCCCc3ccccc32)c1,?,?,–,1.6µM,?,6.3µM
SMILES,KB-3-1 tox,KB-V1 MDR tox,SW480 rerep,RORg inh,MCF10A rereplic,Gal4-VP16 FLuc
COC(=O)c1sccc1NC(=S)Nc1cc(C)ccc1OC,–,–,–,8.91µM,–,15.8µM
CCC(C(=O)Nc1ccc(C(=O)OC)cc1)n1nc(-c2ccc(C)cc2)c2c(c1=O)CCCC2 (centres undefined),–,?,·,·,·,·
CCC(=O)OCC(=O)N=c1sccn1Cc1ccccc1Cl,–,–,–,–,–,–
CN(C)S(=O)(=O)c1ccc2c(c1)N(CC(=O)NCc1ccccc1)C(=O)C1CCCCN21 (centres undefined),–,–,·,·,·,·
CCCc1c(-c2cccc(Br)c2)ncn1Cc1ccccc1OC,?,18µM,·,·,·,·
CCC(=O)N1CCc2cc(Br)cc(S(=O)(=O)N3CCC(C(=O)Nc4ccccc4F)CC3)c21,–,–,·,·,·,·
CC1=C(C(=O)Nc2ccccc2)C(c2ccc(C)o2)n2c(s/c(=C/c3ccccc3)c2=O)=N1 (centres undefined),–,–,–,–,15µM,–
O=C(Nc1nccs1)c1ccc(N2C(=O)C3CCCCC3C2=O)cc1 (centres undefined),–,–,–,–,–,–
COc1ccc(-n2c(C)cc(/C=C3\SC(=S)N(Cc4ccco4)C3=O)c2C)cc1,–,–,–,–,?,–
CC(=O)c1cccc(NC(=S)NC2CCCCCCC2)c1,–,–,–,3.2µM,–,13µM
COc1cccc(-c2cncnc2N(C)Cc2ccco2)c1,·,·,·,–,·,–
CC(=O)Nc1ccc(NC(=O)C2CC(=O)Nc3nc4ccccc4n32)cc1 (centres undefined),–,–,–,?,–,–
COc1ccccc1CNc1cc(-c2cccc(NS(C)(=O)=O)c2)ncn1,·,·,·,–,·,–
Cc1ccc(NC(=S)NNC(=O)c2c(Cl)c(C)nn2C)cc1,–,16µM,–,4µM,?,?
CC(=O)NC(c1cccc(F)c1)c1nc(/C=C/c2ccccc2)cs1 (centres undefined),–,–,·,·,·,·
COc1cc(S(=O)(=O)N2CCOCC2)ccc1NC(=O)CN1c2cccc3cccc(c23)S1(=O)=O,–,?,–,–,–,–
Nc1nc(SCc2ccc(Br)cc2)[nH]c(=O)c1-c1ccccc1,–,–,–,–,–,–
COc1cccc(NC(=S)N2CCCN(Cc3ccc(F)cc3)C2)c1,–,–,–,3.5µM,–,?
Cc1nc(C)c(-c2csc(Nc3cccnc3)n2)s1,–,3.26µM,–,?,–,–
Fc1ccccc1CNC(=S)Nc1cccc(C(F)(F)F)c1,?,?,–,7.1µM,?,7.1µM
CCOc1ccccc1NC(=O)C(OC(=O)c1ccccc1O)c1ccccc1 (centres undefined),–,11.6µM,–,–,–,?
Cc1ccc(N(Cc2ccccc2)C(=O)c2cc(S(=O)(=O)N3CCOCC3)ccc2F)cc1,–,9.2µM,–,·,–,·
O=C(Nc1cccc2ncccc12)c1cc([N+](=O)[O-])ccc1Cl,18.4µM,?,?,–,?,–
Cc1sc2nc(C3CC3)nc(N3CCN(C(=O)c4ccccc4F)CC3)c2c1C,–,?,?,–,–,–
Cn1c(SCC(=O)N2CCCC2)nc2ccccc21,–,–,–,–,–,–
CC1=C(/C=N/Nc2ccc([N+](=O)[O-])cc2[N+](=O)[O-])C(C)(C)CCC1,16.4µM,?,–,–,–,–

# Screens as filed in PubChem BioAssay.
